From PubChem BioAssay (EPA / NIEHS)
Inconclusive results are not listed. Calls of active or inactive are those of the source. The calls were made as follows, unless noted: active = hit-call score of the fitted dose curve at least 0.9, where 1 is the maximum; inactive = score below 0.9.

Columns and labels:
[1] = read-out: Monokine induced gamma interferon (MIG), CXCL9 (gene 4283); test: BSK_3C_MIG: BioMAP Diversity Plus: 3C Assay for Monokine induced gamma interferon (MIG) Biomarker Activity (AID 2283021); details: primary human endothelial cells (HUVEC); actives raise or lower the signal;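 as to AC50: MIG protein level measured by immunoassay in the treated endothelial cultures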
In short: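 Primary human umbilical vein endothelial cells in the 3C system were exposed to chemical for 24 h, after which MIG was quantified by ELISA. Activity was fitted bidirectionally against DMSO as negative control and baseline.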

[2] = biological target: human Vitamin D Receptor (VDR), VDR (gene 7421) (UniProt P11473); test: ATG_VDR_TRANS: Attagene TRANS-FACTORIAL HepG2 Assay for human Vitamin D Receptor (VDR) (AID 2283022; active = hit-call score of the fitted dose curve at least 0.9, where 1 is the maximum)
human Vitamin D Receptor (VDR), VDR (gene 7421), sequence (P11473 whole entry, looked up, the tested form may be a part): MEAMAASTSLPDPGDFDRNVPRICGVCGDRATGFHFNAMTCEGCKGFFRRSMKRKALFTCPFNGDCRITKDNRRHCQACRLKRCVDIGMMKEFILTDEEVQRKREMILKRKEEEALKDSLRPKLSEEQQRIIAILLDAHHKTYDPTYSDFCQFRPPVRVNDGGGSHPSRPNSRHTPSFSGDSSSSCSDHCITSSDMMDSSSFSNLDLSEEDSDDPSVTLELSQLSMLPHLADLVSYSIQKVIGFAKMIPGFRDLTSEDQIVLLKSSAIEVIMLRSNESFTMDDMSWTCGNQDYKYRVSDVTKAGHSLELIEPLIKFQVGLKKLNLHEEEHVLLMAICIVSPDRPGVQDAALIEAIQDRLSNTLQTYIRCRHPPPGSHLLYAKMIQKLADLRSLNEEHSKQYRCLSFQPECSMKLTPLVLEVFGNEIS
In short: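 Steps: transfect HepG2 with GAL4-UAS-driven reporter constructs; dose compounds 24 h; isolate RNA, reverse-transcribe, PCR-amplify with 6-FAM-labelled primer extension and HpaI digestion; quantify fragments by capillary electrophoresis relative to DMSO.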

[3] = BSK_3C_SRB: Viability Assessment in the BioMAP Diversity Plus: 3C Assay (AID 2283023); details: primary human endothelial cells (HUVEC);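 also: cells read 24 h after compound dosing; fitted both ways against DMSO so a hit may be signal rise or drop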
In short: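 Absorbance at 560 nm of sulforhodamine B-stained (0.1%) total protein served as a cytotoxicity readout in human umbilical vein endothelial cells, 24 h after chemical treatment. Signal was fitted bidirectionally relative to DMSO.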

[4] = read-out: Matrix Metallopeptidase 1 (MMP1), MMP1 (gene 4312); test: BSK_BE3C_MMP1: BioMAP Diversity Plus: BE3C Assay for Matrix Metallopeptidase 1 (MMP1) Biomarker Activity (AID 2283024); details: primary human bronchial epithelial cells; actives raise or lower the signal
In short: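 Primary human bronchial epithelial cells were dosed with test chemicals, and MMP1 levels were measured by ELISA 24 h later. Data were fitted bidirectionally against DMSO as the negative control and activity baseline.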

[5] = BSK_3C_Vis: BioMAP Diversity Plus: 3C Assay for Morphology Visualization (AID 2283025); details: primary human endothelial cells (HUVEC);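 also: fitted both ways so gain or loss versus DMSO counts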
In short: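 Human umbilical vein endothelial cells in the 3C system were imaged by light microscopy 24 h after chemical dosing to record cell morphology. Activity was fitted bidirectionally against DMSO as negative control and baseline; the endpoint serves as a background control.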

[6] = read-out: Pselectin, SELP (gene 6403); test: BSK_4H_Pselectin: BioMAP Diversity Plus: 4H Assay for Pselectin Biomarker Activity (AID 2283026); details: primary human endothelial cells (HUVEC); actives raise or lower the signal
In short: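 Primary human umbilical vein endothelial cells were exposed to test chemical for 24 h, then cell-surface P-selectin was quantified by ELISA. Activity was fitted bidirectionally against DMSO as negative control and baseline.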

[7] = BSK_BE3C_SRB: Viability Assessment in the BioMAP Diversity Plus: BE3C Assay (AID 2283028); details: primary human bronchial epithelial cells
In short: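 Cells (human bronchial epithelial, primary) are treated with chemicals, and after 24 h the parallel cultures are fixed in 10% TCA. These are then stained with 0.1% SRB and read at 560 nm. Gain or loss of signal is fitted relative to DMSO.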

[8] = read-out: Thrombomodulin, THBD (gene 7056); test: BSK_3C_Thrombomodulin: BioMAP Diversity Plus: 3C Assay for Thrombomodulin Biomarker Activity (AID 2283029); details: primary human endothelial cells (HUVEC); actives raise or lower the signal
In short: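 Primary human umbilical vein endothelial cells (3C system) were exposed to chemical for 24 h, then thrombomodulin levels were measured by ELISA. Activity was fitted bidirectionally against the DMSO negative control as baseline.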

[9] = read-out: Urokinase-type plasminogen activator receptor (uPAR), PLAUR (gene 5329); test: BSK_4H_uPAR: BioMAP Diversity Plus: 4H Assay for Urokinase-type plasminogen activator receptor (uPAR) Biomarker Activity (AID 2283030); details: primary human endothelial cells (HUVEC); actives raise or lower the signal
In short: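 Cell-surface uPAR ELISA signal, measured 24 h after dosing human umbilical vein endothelial cells, was analyzed with bidirectional fitting relative to DMSO. Parallel SRB staining of total protein tracked overt cytotoxicity.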

[10] = read-out: Vascular endothelial growth factor receptor 2 (Homo sapiens) (UniProt P35968); test: BSK_4H_VEGFRII: BioMAP Diversity Plus: 4H Assay for Vascular endothelial growth factor receptor 2 (VEGFR2) Biomarker Activity (AID 2283031); details: primary human endothelial cells (HUVEC); actives raise or lower the signal;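 as to AC50: cell-surface VEGFR2 protein level quantified by ELISA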
In short: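 ELISA read-out of VEGFRII in primary human umbilical vein endothelium, taken 24 h after chemical treatment. Responses are expressed relative to DMSO, with bidirectional fitting.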

[11] = read-out: Vascular cell adhesion molecule 1 (VCAM1), VCAM1 (gene 7412); test: BSK_4H_VCAM1: BioMAP Diversity Plus: 4H Assay for Vascular cell adhesion molecule 1 (VCAM1) Biomarker Activity (AID 2283033); details: primary human endothelial cells (HUVEC); actives raise or lower the signal
In short: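 Primary human umbilical vein endothelial cells were exposed to chemicals for 24 h, after which VCAM-1 was quantified by ELISA. Responses were fitted bidirectionally against DMSO as negative control and activity baseline.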

[12] = read-out: Interferon-gamma inducible Protein 10 (IP10), CXCL10 (gene 3627); test: BSK_BE3C_IP10: BioMAP Diversity Plus: BE3C Assay for Interferon-gamma inducible Protein 10 (IP10) Biomarker Activity (AID 2283034); details: primary human bronchial epithelial cells; actives raise or lower the signal
In short: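 Human primary bronchial epithelial cells were exposed to chemicals for 24 hours, after which IP-10 levels were measured by ELISA. Data were fitted bidirectionally against DMSO, which served as the negative control and activity baseline.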

[13] = read-out: Monokine induced gamma interferon (MIG), CXCL9 (gene 4283); test: BSK_BE3C_MIG: BioMAP Diversity Plus: BE3C Assay for Monokine induced gamma interferon (MIG) Biomarker Activity (AID 2283035); details: primary human bronchial epithelial cells; actives raise or lower the signal;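 also: MIG protein measured by ELISA in BE3C cultures after 24 h of dosing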
In short: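 MIG level was determined by ELISA after 24 h chemical treatment of primary human bronchial epithelial cells. Values were fitted bidirectionally with DMSO as the negative control and activity baseline.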

[14] = read-out: Transforming growth factor beta 1 (TGFb1), TGFB1 (gene 7040); test: BSK_BE3C_TGFb1: BioMAP Diversity Plus: BE3C Assay for Transforming growth factor beta 1 (TGFb1) Biomarker Activity (AID 2283036); details: primary human bronchial epithelial cells; actives raise or lower the signal
In short: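 Human primary bronchial epithelial cells (BE3C system) were dosed with chemical and TGF-b1 levels measured by ELISA at 24 h. Activity was fitted bidirectionally relative to DMSO negative control as baseline.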

[15] = read-out: Plasminogen activator inhibitor-1 (PAI1), SERPINE1 (gene 5054); test: BSK_BE3C_PAI1: BioMAP Diversity Plus: BE3C Assay for Plasminogen activator inhibitor-1 (PAI1) Biomarker Activity (AID 2283037); details: primary human bronchial epithelial cells; actives raise or lower the signal
In short: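 Human primary bronchial epithelial cells were exposed to chemical for 24 h, then PAI-1 was quantified by ELISA. Activity was fitted bidirectionally relative to the DMSO negative control baseline.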

[16] = read-out: urokinase plasminogen activator (uPA), PLAU (gene 5328); test: BSK_BE3C_uPA: BioMAP Diversity Plus: BE3C Assay for urokinase plasminogen activator (uPA) Biomarker Activity (AID 2283038); details: primary human bronchial epithelial cells; actives raise or lower the signal;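 also: uPA protein level quantified by ELISA in cell cultures; uPA read one day after compound addition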
In short: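 Bronchial epithelial cells (human, primary); chemical 24 h; uPA by ELISA; bidirectional fit vs DMSO. SRB (0.1%, after 10% TCA fixation, 560 nm) in parallel cultures for cytotoxicity.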

[17] = read-out: Urokinase-type plasminogen activator receptor (uPAR), PLAUR (gene 5329); test: BSK_BE3C_uPAR: BioMAP Diversity Plus: BE3C Assay for Urokinase-type plasminogen activator receptor (uPAR) Biomarker Activity (AID 2283039); details: primary human bronchial epithelial cells; actives raise or lower the signal
In short: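 Primary human bronchial epithelial cells were dosed with chemical and harvested 24 h later; uPAR was quantified by ELISA. Activity was fitted bidirectionally against DMSO as negative control and baseline.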

[18] = read-out: Interleukin-6 (IL6), IL6 (gene 3569); test: BSK_CASM3C_IL6: BioMAP Diversity Plus: CASM3C Assay for Interleukin-6 (IL6) Biomarker Activity for (AID 2283040); details: primary human coronary artery smooth muscle cells; actives raise or lower the signal
[19] = BSK_4H_SRB: Viability Assessment in the BioMAP Diversity Plus: 4H Assay (AID 2283027); details: primary human endothelial cells (HUVEC);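 also: cells exposed to compound for 24 h before staining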;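 as to AC50: curves fitted both ways versus DMSO so AC50 may be loss or gain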
In short: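 Absorbance at 560 nm of SRB-stained total protein served as the viability read-out in confluent primary human umbilical vein endothelium 24 h after chemical treatment. Curves were fitted bidirectionally against DMSO as negative control.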

[20] = read-out: Human Leukocyte Antigen - DR isotype (HLADR), HLA-DRA (gene 3122); test: BSK_BE3C_HLADR: BioMAP Diversity Plus: BE3C Assay for Human Leukocyte Antigen - DR isotype (HLADR) Biomarker Activity (AID 2283032); details: primary human bronchial epithelial cells; actives raise or lower the signal
In short: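 Human primary bronchial epithelial cells in the BE3C system were exposed to chemicals for 24 h, after which HLA-DR levels were quantified by ELISA. Activity was fitted bidirectionally, gain or loss of signal, against DMSO as negative control and baseline.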

Measured: AC50

Clc1ccccc1Cl
not listed: [19] | [20]
inactive: all other assays above

Nc1ccc(Cc2ccc(N)cc2)cc1
not listed: [20]
inactive: all other assays above

ClC1=C(Cl)[C@]2(Cl)[C@H]3[C@H]([C@@H]4C=C[C@H]3C4)[C@@]1(Cl)C2(Cl)Cl
active: [1] 37.3 µM | [3] 26 µM | [4] 20 µM | [6] 24.1 µM | [19] 33.3 µM | [9] 32.3 µM | [10] 29.4 µM | [11] 33.9 µM | [12] 30.3 µM | [15] 34 µM
inactive: [2] | [5] | [7] | [8] | [20] | [13] | [14] | [16] | [17] | [18]

CO[C@@H]1[C@H](OC(=O)NC(=O)CCl)CC[C@]2(CO2)[C@H]1[C@@]1(C)O[C@@H]1CC=C(C)C
active: [6] 2.09 µM | [11] 6.62 µM | [12] 9.12 µM | [15] 6.98 µM | [17] 5.83 µM
not listed: [20]
inactive: all other assays above

c1ccc(N=Nc2ccccc2)cc1
not listed: [19]
inactive: all other assays above

COC(=O)c1ccccc1N
not listed: [6]
inactive: all other assays above

CCOc1cccc(C2(N3CCN(c4ccccc4)CC3)CCC(C)CC2)c1 (configuration not stated)
not listed: [19] | [20]
inactive: all other assays above
